This note sets out measurements from PubChem BioAssay (NCATS).

A short description of test [1]: Quantitative high throughput screen for delayed death inhibitors of the malarial parasite plastid, 96 hour incubation (AID 488745). Note: nearly all actives have a fitted effect of over 70% in size. Note: potency is the fitted concentration of half-maximal effect. An outline of the steps: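 Decreased firefly luciferase luminescence indicates inhibited growth of reporter-integrated P. falciparum after two generations (96 h, 37 C, 5% CO2). Infected erythrocytes at 0.1% parasitemia, 2% hematocrit, in Albumax-supplemented RPMI 1640.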

Test [2] concerns the target Thioredoxin reductase 1, cytoplasmic (Rattus norvegicus) (UniProt O89049). The test is described as follows: qHTS Assay for Substrates of Mammalian Selenoprotein Thioredoxin Reductase 1 (TrxR1) (AID 488772).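 Note: series mostly up to about 57 µM; a drop in NADPH fluorescence below the no-compound background marks a TrxR1 substrate.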 The gist of the method: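 In this dual-purpose format, potential substrates are identified from the first fluorescence read after selenite addition, not from the 8-minute delta. Rat enzyme is preincubated with NADPH and then with compound at ~22 deg C.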

The target is the same in test [3]. The test can be described thus: qHTS Assay for Inhibitors of Mammalian Selenoprotein Thioredoxin Reductase 1 (TrxR1) (AID 488773). Note: nearly all actives have a fitted effect of over 40% in size. Note: potency is the fitted concentration of half-maximal effect. The settings on record: Potency: inhibition. An outline of the steps: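 Inhibition is scored from the loss of NADPH fluorescence between first and last reads of an 8-min kinetic run. Selenite (400 uM) was the substrate, added after 15 min compound preincubation at room temperature.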

Test [4] concerns the target Flap endonuclease 1 (Homo sapiens) (UniProt P39748). The test can be described thus: qHTS Validation Assay for the Inhibitors of Human Flap endonuclease 1 (FEN1) (AID 488816). The gist of the method:
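Steps: add FEN1 (10 nM reagent) or buffer only; pin compounds; hold 15 min at room temperature; start with substrate, 50 nM final; read at 0 and 15 min; correct, normalize and fit a four-parameter Hill curve.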

For test [5], the target named is M-phase phosphoprotein 8 (Homo sapiens) (UniProt Q99549). The test is described as follows: qHTS Validation Assay for Inhibitors for MPP8 Chromodomain Interactions with Methylated Histone Tails (AID 488949). Note: nearly all actives have a fitted effect of over 55% in size. Note: potency is the fitted concentration of half-maximal effect. An outline of the steps: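 MPP8 (50 nM) was pre-bound to 50 nM biotinylated H3(1-18)K9me3 peptide in PBS pH 7.4 with 0.01% Tween-20. Compounds were then added for 30 min at room temperature, and complex disruption was read by AlphaScreen with streptavidin donor and nickel-chelate acceptor beads.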
Sequence of M-phase phosphoprotein 8 (Homo sapiens) (Q99549 whole entry, looked up): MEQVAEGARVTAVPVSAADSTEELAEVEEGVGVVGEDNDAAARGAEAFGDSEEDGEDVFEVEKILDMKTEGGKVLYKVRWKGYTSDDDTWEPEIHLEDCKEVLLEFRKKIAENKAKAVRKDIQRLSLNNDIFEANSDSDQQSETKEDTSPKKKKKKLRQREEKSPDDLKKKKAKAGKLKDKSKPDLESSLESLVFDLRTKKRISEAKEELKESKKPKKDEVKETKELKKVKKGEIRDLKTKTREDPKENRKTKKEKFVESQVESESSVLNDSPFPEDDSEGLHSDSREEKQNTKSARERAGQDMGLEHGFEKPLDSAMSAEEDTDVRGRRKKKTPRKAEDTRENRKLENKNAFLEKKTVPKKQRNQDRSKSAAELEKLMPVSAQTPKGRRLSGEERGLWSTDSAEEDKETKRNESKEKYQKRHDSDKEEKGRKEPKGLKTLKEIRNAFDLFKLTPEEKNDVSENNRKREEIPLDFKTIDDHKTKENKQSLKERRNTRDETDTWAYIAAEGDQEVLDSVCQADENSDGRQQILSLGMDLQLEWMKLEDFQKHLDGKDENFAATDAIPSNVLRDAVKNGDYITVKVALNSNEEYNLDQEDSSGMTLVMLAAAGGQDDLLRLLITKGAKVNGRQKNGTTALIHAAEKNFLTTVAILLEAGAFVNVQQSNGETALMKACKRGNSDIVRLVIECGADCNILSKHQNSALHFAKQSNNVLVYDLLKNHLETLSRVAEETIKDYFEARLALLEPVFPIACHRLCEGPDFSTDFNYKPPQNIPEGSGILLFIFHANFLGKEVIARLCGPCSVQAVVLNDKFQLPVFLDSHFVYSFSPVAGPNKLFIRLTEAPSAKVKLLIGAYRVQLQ

The target of test [6] is Chromobox protein homolog 1 (Homo sapiens) (UniProt P83916). The test can be described thus: qHTS Validation Assay for Inhibitors of HP1-beta Chromodomain Interactions with Methylated Histone Tails (AID 488953). Note: nearly all actives have a fitted effect of over 50% in size. Note: potency is the fitted concentration of half-maximal effect. An outline of the steps: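 AlphaScreen proximity signal from streptavidin donor and nickel chelate acceptor beads (final 10 ug/mL) after 30 min dark incubation. Compounds had 30 min at room temperature with preformed complex of 50 nM HP1-beta and 50 nM b-H3(1-18)K9me3 in PBS pH 7.4 with 0.01% Tween-20.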
Sequence of Chromobox protein homolog 1 (Homo sapiens) (P83916 whole entry, looked up): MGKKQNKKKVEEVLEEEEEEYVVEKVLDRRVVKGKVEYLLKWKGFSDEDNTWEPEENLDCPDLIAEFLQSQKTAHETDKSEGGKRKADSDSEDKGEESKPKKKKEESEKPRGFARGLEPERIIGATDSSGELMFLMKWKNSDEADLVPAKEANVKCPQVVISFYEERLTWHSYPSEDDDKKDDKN

The target in test [7] is Methanococcus maripaludis chaperonin (MmCpn) (UniProt Q6LX38). The test is described as follows: High-Throughput Screening for Modulators of Cytosolic Chaperonin Activity: MmCpn Primary Screen (AID 488978).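 Note: 50 nM MmCpn enzyme hydrolysing 30 µM ATP at 37 °C.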 An outline of the steps:
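MmCpn at 50 nM final was preincubated 5 min at RT with compound. ATP was then added at 30 uM final for 10 min at 37 C. ADP formed was detected by Transcreener HTRF (665/590 nm).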

Test [8] has as its target Transient receptor potential cation channel subfamily V member 1 (Homo sapiens) (UniProt Q8NER1). The test is described as follows: HTS Assay for Compounds that Act as Enhancers of the Vanilloid Receptor 1 (AID 488979). An outline of the steps: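 TRPV1-expressing cells loaded with Fluo-8 calcium dye; compounds added and calcium influx read kinetically for 3 min (agonist phase), then capsaicin at EC20 added and read 2 min more for enhancement. Fluorescence ex 480/em 520 nm.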

Test [9] deals with Thyrotropin receptor (Homo sapiens) (UniProt P16473). The test can be described thus: qHTS Assay for Antagonists of the Thyroid Stimulating Hormone Receptor (AID 488980). Note: series mostly up to about 58 µM. The gist of the method: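 TSHR-transfected HEK293 cells (2000/well) in HEPES-buffered HBSS with 70 uM RO 20-1724 were stimulated with 4 nM TSH (EC80, final) in the presence of compound. cAMP was measured by HTRF competition after lysis and 30 min at RT.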
Sequence of Thyrotropin receptor (Homo sapiens) (P16473 whole entry, looked up): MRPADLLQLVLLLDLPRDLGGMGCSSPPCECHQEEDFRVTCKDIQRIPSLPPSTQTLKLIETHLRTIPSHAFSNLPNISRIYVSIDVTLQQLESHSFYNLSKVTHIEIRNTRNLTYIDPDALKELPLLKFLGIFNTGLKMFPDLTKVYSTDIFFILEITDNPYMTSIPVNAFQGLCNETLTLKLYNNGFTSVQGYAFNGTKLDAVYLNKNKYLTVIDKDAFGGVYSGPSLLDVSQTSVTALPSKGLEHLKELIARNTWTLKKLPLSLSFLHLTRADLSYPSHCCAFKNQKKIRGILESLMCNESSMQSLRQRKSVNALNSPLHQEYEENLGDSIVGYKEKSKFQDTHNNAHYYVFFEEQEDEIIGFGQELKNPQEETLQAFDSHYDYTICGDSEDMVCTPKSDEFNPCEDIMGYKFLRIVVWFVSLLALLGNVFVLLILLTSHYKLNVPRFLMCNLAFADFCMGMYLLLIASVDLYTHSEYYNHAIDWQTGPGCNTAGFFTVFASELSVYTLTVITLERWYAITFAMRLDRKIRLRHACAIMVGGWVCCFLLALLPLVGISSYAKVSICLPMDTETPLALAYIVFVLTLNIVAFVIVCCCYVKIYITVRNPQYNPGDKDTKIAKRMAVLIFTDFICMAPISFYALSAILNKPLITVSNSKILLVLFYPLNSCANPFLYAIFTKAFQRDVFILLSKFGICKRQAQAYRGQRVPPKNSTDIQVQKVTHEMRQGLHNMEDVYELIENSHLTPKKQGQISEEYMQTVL

Test [10] is described as follows: Quantitative high throughput screen for delayed death inhibitors of the malarial parasite plastid, 48 hour incubation (AID 488752). Note: nearly all actives have a fitted effect of over 65% in size. An outline of the steps:
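One-generation (48 h) growth assay: a decrease in luciferase signal from an integrated reporter in P. falciparum-infected red cells (0.1% parasitemia, 2% hematocrit) after compound exposure at 37 C indicates parasite inhibition.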

Records with an inconclusive call do not appear. The source holds several records for some structures; these can differ, active in one and inactive in another. Activity calls are given as the source filed them. Calls come from the whole dose curve; as a rule, active = well fitted curve in the direction sought with a large enough effect; inconclusive = small, poorly fitted or top-dose-only effect, or another doubt; inactive = no such curve, though single readings can be large; an effect the other way counts as inactive or inconclusive.

Sequence of Flap endonuclease 1 (Homo sapiens) (P39748 whole entry, looked up): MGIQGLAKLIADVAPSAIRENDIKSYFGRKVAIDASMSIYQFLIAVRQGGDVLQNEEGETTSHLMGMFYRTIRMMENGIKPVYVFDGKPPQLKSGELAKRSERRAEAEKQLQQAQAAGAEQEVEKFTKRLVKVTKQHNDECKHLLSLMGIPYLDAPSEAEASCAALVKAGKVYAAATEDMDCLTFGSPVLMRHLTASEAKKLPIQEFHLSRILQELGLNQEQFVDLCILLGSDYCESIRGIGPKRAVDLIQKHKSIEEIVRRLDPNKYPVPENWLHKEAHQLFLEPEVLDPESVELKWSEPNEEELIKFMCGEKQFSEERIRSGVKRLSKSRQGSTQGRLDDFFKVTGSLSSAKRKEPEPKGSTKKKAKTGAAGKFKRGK
Sequence of Methanococcus maripaludis chaperonin (MmCpn) (Q6LX38 1-543): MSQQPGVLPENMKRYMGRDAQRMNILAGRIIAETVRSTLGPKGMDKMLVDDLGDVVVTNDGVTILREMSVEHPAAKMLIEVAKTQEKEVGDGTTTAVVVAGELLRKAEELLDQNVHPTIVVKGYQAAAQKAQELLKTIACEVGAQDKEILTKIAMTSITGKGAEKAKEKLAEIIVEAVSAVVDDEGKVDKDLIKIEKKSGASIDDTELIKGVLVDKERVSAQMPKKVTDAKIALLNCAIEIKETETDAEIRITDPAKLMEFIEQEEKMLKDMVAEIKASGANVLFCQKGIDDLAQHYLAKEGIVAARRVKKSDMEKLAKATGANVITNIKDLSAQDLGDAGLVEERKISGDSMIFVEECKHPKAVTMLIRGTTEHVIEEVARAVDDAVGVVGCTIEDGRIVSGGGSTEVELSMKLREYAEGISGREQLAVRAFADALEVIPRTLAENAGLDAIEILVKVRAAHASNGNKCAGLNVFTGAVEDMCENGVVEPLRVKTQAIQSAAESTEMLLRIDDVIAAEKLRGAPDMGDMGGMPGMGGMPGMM
Sequence of Transient receptor potential cation channel subfamily V member 1 (Homo sapiens) (Q8NER1 whole entry, looked up): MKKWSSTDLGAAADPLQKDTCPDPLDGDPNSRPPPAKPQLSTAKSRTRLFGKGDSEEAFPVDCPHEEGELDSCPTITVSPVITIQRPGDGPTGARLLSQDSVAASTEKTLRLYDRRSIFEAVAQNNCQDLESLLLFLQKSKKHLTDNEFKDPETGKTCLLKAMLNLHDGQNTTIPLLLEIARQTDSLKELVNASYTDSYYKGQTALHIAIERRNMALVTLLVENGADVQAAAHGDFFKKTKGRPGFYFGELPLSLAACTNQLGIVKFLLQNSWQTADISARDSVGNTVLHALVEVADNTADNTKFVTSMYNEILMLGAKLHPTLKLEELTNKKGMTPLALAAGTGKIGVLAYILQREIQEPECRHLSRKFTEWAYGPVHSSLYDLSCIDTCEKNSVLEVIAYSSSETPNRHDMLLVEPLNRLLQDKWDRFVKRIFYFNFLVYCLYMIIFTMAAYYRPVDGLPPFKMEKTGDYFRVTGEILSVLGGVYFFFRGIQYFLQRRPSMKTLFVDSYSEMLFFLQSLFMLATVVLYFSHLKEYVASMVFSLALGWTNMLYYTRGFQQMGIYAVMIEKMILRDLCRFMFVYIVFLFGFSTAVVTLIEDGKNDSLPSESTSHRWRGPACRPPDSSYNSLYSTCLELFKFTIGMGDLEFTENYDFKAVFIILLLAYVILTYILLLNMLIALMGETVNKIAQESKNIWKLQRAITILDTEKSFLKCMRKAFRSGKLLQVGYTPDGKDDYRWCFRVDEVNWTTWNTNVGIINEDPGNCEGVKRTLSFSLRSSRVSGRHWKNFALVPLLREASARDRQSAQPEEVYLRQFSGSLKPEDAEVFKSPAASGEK
Sequence of Thioredoxin reductase 1, cytoplasmic (Rattus norvegicus) (O89049 whole entry, looked up): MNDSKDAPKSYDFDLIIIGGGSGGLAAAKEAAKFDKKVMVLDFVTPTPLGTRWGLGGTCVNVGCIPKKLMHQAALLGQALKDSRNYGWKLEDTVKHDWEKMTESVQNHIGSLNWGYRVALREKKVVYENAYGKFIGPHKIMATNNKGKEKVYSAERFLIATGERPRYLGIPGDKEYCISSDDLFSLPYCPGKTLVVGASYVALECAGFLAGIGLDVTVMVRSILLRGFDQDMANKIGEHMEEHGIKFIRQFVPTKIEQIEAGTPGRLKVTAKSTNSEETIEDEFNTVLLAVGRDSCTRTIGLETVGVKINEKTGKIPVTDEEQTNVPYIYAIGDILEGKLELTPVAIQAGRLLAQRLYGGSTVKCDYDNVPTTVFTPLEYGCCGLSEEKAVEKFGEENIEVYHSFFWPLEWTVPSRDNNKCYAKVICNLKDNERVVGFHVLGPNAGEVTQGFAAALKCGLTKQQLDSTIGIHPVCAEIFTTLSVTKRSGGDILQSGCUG

As to `N[C@@H](COP(=O)(O)O)C(=O)O`, the Potency result in [1], in test [3], in [4], in [5] and in test [6] was “inactive” throughout. Moreover, the molecule was called inactive in [2], in test [7], in test [8] and in test [9].
For `CC(=O)Oc1cc(C(C)C)c(OCCN(C)C)cc1C`, the Potency entry in [1], in test [3], in test [4], in test [5] and in test [6] was “inactive” in each case. Moreover, the molecule was called inactive in test [2], in test [7], in [8] and in test [9].
As to `COc1cc(Cc2cnc(N)nc2N)cc(OC)c1OC`, the Potency entry in test [1], in test [10] and in test [3] was “inactive” throughout. Also, the molecule was classed as inactive in test [7] and in test [8].
Take `Cc1ccc(S(=O)(=O)NC(=O)NN2CCCCCC2)cc1`: the Potency result in test [1], in test [3], in [4], in test [5] and in test [6] was “inactive” each time. Further, the molecule was called inactive in test [2], in [8] and in [9].
As to `CCCNC(C)C(=O)Nc1ccccc1C` (centres undefined), the Potency entry in test [1], in [3], in test [4] and in test [5] was “inactive” each time. For the same molecule, the call in [2], in [7] and in test [8] was inactive.
In the case of `Cc1cc(C)c(/C=C2\C(=O)Nc3ccccc32)[nH]1`, the Potency entry in test [1], in test [3] and in [4] was “inactive” throughout. Besides, the molecule was called inactive in test [2], in test [7] and in test [9]. Besides, the Potency in test [5] is 7.94 µM (active) and inactive.
Turning to `O=C(O)CN(CCOCCOCCN(CC(=O)O)CC(=O)O)CC(=O)O`, the Potency result in test [1], in test [3], in test [4], in test [5] and in test [6] was “inactive” each time. Also, the call in test [2], in test [7] and in test [8] was inactive.
Consider `CN1CCN(CC(=O)N2c3ccccc3C(=O)Nc3cccnc32)CC1`, for which the Potency result in [1], in [10], in [3], in [4] and in [5] was “inactive” in each case. Also, the call in test [7] and in [8] was inactive.
For `NC(N)=NC(=O)Cc1c(Cl)cccc1Cl`, in [1], the Potency was 5.22 µM (active). The Potency result in [3], in test [4], in test [5] and in test [6] was “inactive” throughout. The outcome in test [7] and in test [8] was inactive.
Regarding `CCN1CCc2nc(N)oc2CC1`, the Potency entry in test [1], in test [4], in [5] and in [6] was “inactive” in each case. In addition, the Potency in test [3] is 29.9 µM (active). In addition, the molecule was called inactive in test [7], in test [8] and in test [9].
`CCc1cccc(N(C)C(N)=Nc2cccc3ccccc23)c1`: the Potency result in test [10], in test [3], in test [4] and in [5] was “inactive” each time. Moreover, the result in test [2], in [7] and in test [9] was inactive. In [6], the Potency was 0.0075 µM (active).
On to `CCCOc1ccccc1-c1nc2n[nH]nc2c(=O)[nH]1`, for which the Potency entry in test [10], in [3], in [4], in test [5] and in test [6] was “inactive” in each case. Further, the call in test [2], in test [7] and in test [8] was inactive.
Regarding `NCCCNCCSP(=O)(O)O`, the Potency entry in test [1], in test [3], in test [5] and in test [6] was “inactive” in each case. The call in [7], in test [8] and in test [9] was inactive.
Regarding `O=C(O)CN(CCN(CC(=O)O)CC(=O)O)CCN(CC(=O)O)CC(=O)O`, the Potency result in test [10], in test [3], in test [4], in test [5] and in [6] was “inactive” each time. Moreover, the molecule was called inactive in [2], in test [7] and in test [8].
Regarding `Fc1ccc(C(c2ccc(F)cc2)N2CCN(C/C=C/c3ccccc3)CC2)cc1`, the Potency in test [1] was 10.4 µM (active). Moreover, the Potency result in test [3], in test [4] and in test [5] was “inactive” each time. Also, the molecule was classed as inactive in [7], in [8] and in test [9].
As to `CCO/C([O-])=N/c1c[n+](N2CCOCC2)no1`, the Potency entry in test [10], in [3], in [4], in test [5] and in test [6] was “inactive” each time. Besides, the molecule was classed as inactive in test [2], in test [7], in [8] and in test [9].
With `C[C@]12C=CC(=O)C=C1CC[C@H]1[C@@H]3C[C@@H](O)[C@](O)(C(=O)CO)[C@@]3(C)C[C@H](O)[C@@]12F`, the Potency result in test [1], in [4], in test [5] and in [6] was “inactive” in each case. In addition, the molecule was classed as inactive in test [2], in test [7] and in test [8].
